{
  "source": "PubChem BioAssay (Tox21)",
  "note": "Where “and” joins values, the source holds several entries; their conditions need not be identical. Identical values can stand only once. Results filed as inconclusive are left out. Entries that show only a call come without a potency. Calls of active or inactive are those of the source. The call rests on the fitted dose curve; in most records, active means well fitted inhibition curve with a large enough effect in the signal ratio in the repeat runs (not every such curve was filed as active); inconclusive means weak or mixed curves, or effect the other way; inactive means no such curve, though single readings can be large or run the other way; the % refers to the signal ratio. Potency means the concentration at half of the fitted maximal effect.",
  "data": [
    {"molecular_target": "Vitamin D3 receptor (Homo sapiens) (UniProt P11473)", "sequence (P11473 whole entry, looked up)": "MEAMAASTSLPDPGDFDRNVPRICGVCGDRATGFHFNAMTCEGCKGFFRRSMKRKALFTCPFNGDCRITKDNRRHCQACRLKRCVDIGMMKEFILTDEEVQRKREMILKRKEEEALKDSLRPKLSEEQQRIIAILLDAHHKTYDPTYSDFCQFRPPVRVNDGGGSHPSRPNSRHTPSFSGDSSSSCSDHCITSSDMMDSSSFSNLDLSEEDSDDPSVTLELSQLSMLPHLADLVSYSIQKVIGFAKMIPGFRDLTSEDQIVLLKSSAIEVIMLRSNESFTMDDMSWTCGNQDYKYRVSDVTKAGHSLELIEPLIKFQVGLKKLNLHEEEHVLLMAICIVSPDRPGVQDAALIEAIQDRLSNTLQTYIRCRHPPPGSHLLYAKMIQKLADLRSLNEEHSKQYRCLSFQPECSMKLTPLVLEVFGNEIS", "test": "qHTS assay to identify small molecule antagonists of the vitamin D receptor (VDR) signaling pathway (AID 743223)", "conditions": "VDR-UAS-bla HEK293T, beta-lactamase FRET ratio, 16 h; series mostly up to 61 µM", "excerpt": "U.S. Tox21 Program National Center for Advancing Translational Sciences [NCATS] NIH Chemical Genomics Center [NCGC] U.S. Environmental Protection Agency [EPA] National Institutes of Environmental Health Sciences [NIEHS] National Toxicology Program [NTP] U.S. Food and Drug Administration [FDA] Tox21 Assay Overview: The vitamin D receptor (VDR), a member of nuclear hormone receptor superfamily, plays a critical role in calcium homeostasis and bone metabolism. It is also involved in cell differentiation and growth, and thrombogenicity.\nTox21 Assay Protocol Summary: VDR-bla cells were dispensed at 2,000 cells/5 uL of assay medium per well into black wall/clear-bottom 1536-well plates using a Multidrop Combi (Thermo Fisher Scientific, Waltham, MA) dispenser. After the assay plates were incubated at a 37C and 5% CO2 for 4 h, 23 nL of compounds dissolved in DMSO, positive controls or DMSO only was transferred to the assay plate by a Pintool station (Kalypsys, San Diego, CA), followed by addition of 1 uL of 1alpha, 25-Dihydroxy Vitamin D3 (3 nM, final concentration in the wells) using a Bioraptr Flying Reagent Dispenser (FRD) workstation (Beckman Coulter, Indianapolis, IN). The plates were incubated at 37C and 5% CO2 for 16 h, and then 1 uL of LiveBLAzerTM B/G FRET substrate was added using a Bioraptr FRD. The plates were incubated at room temperature for 2 h and fluorescence intensity was measured by an Envision plate reader (PerkinElmer, Shelton, CT).", "values": [
      {"smiles": "COC(c1ccccc1)(c1ccccc1)[C@H](Oc1nc(C)cc(C)n1)C(=O)O", "Potency": "inactive"},
      {"smiles": "CCCCC/C=C/CC1CC(=O)OC1=O", "note": "(stereo not given)", "Potency": "inactive"},
      {"smiles": "NC(Cc1ccc(Cl)cc1)C(=O)O", "note": "(stereo not given)", "activity change, negative = inhibition": "-2.76% [at 0.628 µM] (inactive)"},
      {"smiles": "CCN(CC)CCOc1ccc(/C(=C(\\Cl)c2ccccc2)c2ccccc2)cc1", "Potency": "31.6 µM (active)"},
      {"smiles": "O=C1Nc2ccccc2C1(c1ccc(O)cc1)c1ccc(O)cc1", "Potency": "inactive"},
      {"smiles": "COc1ccc(Cc2cnc(N)nc2N)cc1OC", "Potency": "inactive"},
      {"smiles": "C#CC(C)(CC)OC(=O)c1ccccc1C(=O)O", "note": "(stereo not given)", "Potency": "inactive"},
      {"smiles": "COc1ccc(COC(C)=O)cc1", "Potency": "inactive"},
      {"smiles": "C1COC(NC(C2CC2)C2CC2)=N1", "Potency": "inactive"},
      {"smiles": "Cc1ccc(S(=O)(=O)Oc2ccc(N=Nc3ccc(-c4ccc(N=Nc5c(O)ccc6cc(S(=O)(=O)O)cc(S(=O)(=O)O)c56)c(C)c4)cc3C)cc2)cc1", "Potency": "inactive"},
      {"smiles": "COc1nc(C)nc(Cl)c1NC1=NCCN1", "Potency": "inactive"},
      {"smiles": "Nc1cc(Cl)c(-c2cc(Cl)c(N)cc2Cl)cc1Cl", "Potency": "54.9 µM (active)"},
      {"smiles": "O=C(O)CP(=O)(O)O", "Potency": "inactive"},
      {"smiles": "Nc1cc(S(=O)(=O)O)cc2cc(S(=O)(=O)O)cc(O)c12", "Potency": "inactive"},
      {"smiles": "CC(C)(C)NC(=O)[C@@H]1CN(Cc2cccnc2)CCN1C[C@@H](O)C[C@@H](Cc1ccccc1)C(=O)N[C@H]1c2ccccc2C[C@H]1O", "Potency": "inactive"},
      {"smiles": "NC(N)=Nc1nc(CSCC/C(N)=N/S(N)(=O)=O)cs1", "Potency": "inactive"},
      {"smiles": "C=CC(=O)OCCCCCCCC", "Potency": "inactive"},
      {"smiles": "CCCCCCCCCCCCCC[P+](CCCC)(CCCC)CCCC", "Potency": "19.4 µM (active) and 24.5 µM (active)"},
      {"smiles": "NNCCc1ccccc1", "Potency": "inactive"},
      {"smiles": "CC(=O)OCC1=C(C(=O)O)N2C(=O)[C@@H](NC(=O)Cc3cccs3)[C@H]2SC1", "Potency": "inactive"},
      {"smiles": "CCCNC(C)C(=O)Nc1ccccc1C", "note": "(stereo not given)", "Potency": "inactive"},
      {"smiles": "O=C(O)Cn1cnnn1", "Potency": "inactive"},
      {"smiles": "N[C@@H]1CONC1=O", "Potency": "inactive"},
      {"smiles": "c1cnc2cc3c(cc2n1)C1CNCC3C1", "Potency": "inactive"},
      {"smiles": "CCCN[C@H]1CCc2nc(N)sc2C1", "Potency": "inactive"},
      {"smiles": "CO[Si](OC)(OC)c1ccccc1", "Potency": "inactive"},
      {"smiles": "CCCCCCCCCCCCc1ccccc1O", "Potency": "15.3 µM (active) and 19.5 µM (active)"},
      {"smiles": "CCC(=O)/C=C/C1C(C)=CCCC1(C)C", "note": "(stereo not given)", "Potency": "inactive"},
      {"smiles": "CCC[C@H](N[C@@H](C)C(=O)N1[C@H](C(=O)O)C[C@@H]2CCCC[C@@H]21)C(=O)OCC", "Potency": "inactive"},
      {"smiles": "C=CS(=O)(=O)O", "Potency": "inactive"},
      {"smiles": "CC(C)CCOCc1ccccc1", "Potency": "inactive"},
      {"smiles": "CC[C@H]1CN2CCc3cc(OC)c(OC)cc3[C@@H]2C[C@@H]1C[C@H]1NCCc2cc(OC)c(OC)cc21", "Potency": "0.492 µM (active)"},
      {"smiles": "CC[C@@H](N)CO", "Potency": "inactive"},
      {"smiles": "Cc1scc2c1N(C(=O)CN1CCN(C)CC1)c1ccccc1NC2=O", "Potency": "inactive"},
      {"smiles": "Cc1ccnc2c1NC(=O)c1cccnc1N2C1CC1", "Potency": "inactive"},
      {"smiles": "BrC1CCC(Br)C(Br)CCC(Br)C(Br)CCC1Br", "note": "(stereo not given)", "Potency": "inactive"},
      {"smiles": "CC(C)(O)CCC(C)(C)O", "Potency": "inactive"},
      {"smiles": "CCCC(=O)c1ccccc1", "Potency": "inactive"},
      {"smiles": "CCCCN(CCO)CCCC", "Potency": "inactive"},
      {"smiles": "Cc1cccc(O)c1C", "Potency": "inactive"}
    ]}
  ]
}
